Bioassay records (PubChem BioAssay)
FUS yeast rescue: rescues growth of FUS-expressing yeast. 390,000 tested, 0.24% active. S. cerevisiae FUS-expressing, growth rescue, OD600, 24 h. AID 1347120. Potency, µM (titrated, usually from 76.6 µM), most hits filed as activators;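 further: plate controls were DMSO vehicle for no effect and reference control for full effect; nearly all actives have a fitted effect of over 55% in size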
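Quantitative HTS measuring growth restoration of FUS-toxic yeast. Galactose-induced cells (OD 0.005) were exposed 24hr at 30C to compounds at several concentrations, then absorbance at 600 nm was recorded.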
aSyn yeast inh: alpha-synuclein toxicity inhibition in yeast | Yeast expressing alpha-synuclein, growth rescue, BacTiter-Glo, 24 h | Potency, µM (titrated, usually from 46.1 µM), for the others: at the highest dose growth rescue (activation), actives largely listed as activators | 370,000 tested, 0.14% active | AID 652106; further: % of control where 0% means no effect; nearly all actives have a fitted effect of over 65% in size
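Screening used galactose-induced yeast with toxic alpha-synuclein levels, exposed to compound for 24 hr at 30 deg C. Cell growth, read with BacTiter-Glo luminescence, gave the measured signal.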
Abeta rescue: compounds reversing amyloid beta toxicity in yeast | yeast expressing A-beta42, growth rescue, OD600, 48 h; response scale: 0% DMSO, 100% iron-clioquinol control | Potency, µM (titrated, usually from 46.1 µM), most hits filed as activators | 410,000 tested, 0.063% active; further: nearly all actives have a fitted effect of over 55% in size
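Yeast A-beta toxicity model in growth medium with pinned compounds, 48 h at 30 C; growth read as absorbance at 600 nm. Normalized to FeCl3/clioquinol equimolar mix (positive) and DMSO (negative).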
TDP43 rescue: TDP-43 toxicity inhibition in yeast; TDP-43 expressing yeast growth rescue, BacTiter-Glo, 24 h; Potency, µM (highest dose often 46.1 µM), inactives show at the highest dose growth rescue (activation), actives largely listed as activators; 410,000 tested, 1.8% active; further: % of control where 0% means no effect; nearly all actives have a fitted effect of over 50% in size
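Readout is BacTiter-Glo luminescence of cell growth, so inhibitors register as activators. TDP-43-expressing yeast at OD600=0.02 in galactose medium, after raffinose pregrowth to mid-log, were incubated with compound for 24 hr at 30 deg C.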
* hit, by the source's call; i = inactive; ? = inconclusive; . = no result shown; ! = not active in a repeat; [ ] = another dose, or the depositor's remark. Rows were chosen to be rich in hits. Some 2.1% of all compounds tested hit in one or more screens of this group. The call rests on the fitted dose curve; in most records, active means well fitted curve in the direction sought with a large enough effect; inconclusive means small, poorly fitted or top-dose-only effect, or another doubt; inactive means no such curve, though single readings can be large; an effect the other way counts as inactive or inconclusive. Potency means the concentration at half of the fitted maximal effect.

SMILES | FUS yeast rescue | aSyn yeast inh | Abeta rescue | TDP43 rescue
Cc1cc(C)c(OCC(=O)Nc2nc(-c3ccccn3)cs2)c(C)c1 | ? | 13µM* | i | -14%
CC12CN3CC(C)(CN(C1)C3c1ccc(OCc3ccccc3)cc1)C2=O (centres undefined) | i | . | i | 20µM*
CN(C1CCCCC1)S(=O)(=O)c1ccc(SCC(=O)C(C)(C)C)nc1 | i | ? | i | 20µM*
CCCCCCC(=O)Nc1ccc(C(=O)N/N=C/c2cccnc2)cc1 | 28µM* | -1% | i | -6%
O=c1oc2cc(O)ccc2c2c1CCCC2 | i | 14% | i | 13µM*
Cc1ccc(-c2nc(C)c(CCNC(=O)c3cccs3)s2)cc1 | i | -19% | i | 16µM*
Cc1cc(C(=O)Cn2nc(C(=O)O)c3ccccc3c2=O)c(C)n1-c1ccc(OC(F)F)cc1 | ? | 0% | i | 30%
Cc1ccccc1Nc1ccc([N+](=O)[O-])cn1 | i | -14% | i | ?
C[C@H]1[C@@H](OC(=O)Nc2ccccc2Cl)CC[C@@]23CCCN2C(=O)CCC[C@@H]13 | i | . | . | .
O=C(COCc1cc(-c2cccs2)on1)N1CCN(c2ccc(F)cc2)CC1 | i | . | i | 16µM*
COc1cccc(OCC(=O)O/N=C(\N)c2ccc(OC)c(OC)c2)c1 | . | 11% | i | 11µM*
O=C(NCCc1ccccc1)c1ccc2nc(N3CCOCC3)sc2c1 | i | 0% | i | ?
O=c1cc(-c2ccccc2)n(S(=O)(=O)c2ccc3ccccc3c2)o1 | i | 20µM* | i | ?
CCCc1ccc(OCC(=O)NNC(=O)c2cccnc2)cc1 | i | -5% | i | -5%
COc1ccc(Cl)c2sc(NC(=O)C3=COCCO3)nc12 | i | -1% | i | -11%
Cn1c(SCC(=O)c2ccc3c(c2)NC(=O)CO3)nc2ccccc21 | i | 2% | i | -5%[0.397 µM]
Cc1ccc(C)c(N2CCN(C(=O)c3ccc(N4CCCC4=O)cc3)CC2)c1 | i | 2% | i | 20µM*
N/C(=N\OC(=O)c1ccc(Cl)cc1Cl)c1ccncc1 | i | -7% | i | 20%
CC(=O)Nc1ccc(SCC(=O)Nc2cc(C)on2)cc1 | i | 2% | i | 5%
Cc1ccccc1-n1c(-c2csc3ccccc23)n[nH]c1=S | i | 4% | i | 20µM*
O=C(NCc1cccs1)c1cccc2c(-c3ccc(F)c(F)c3)coc12 | i | -1% | i | ?
COc1ccc(OC)c(NC(=O)CSc2c3c(nc4cc(Cl)ccc24)CCCC3)c1 | i | . | i | 20µM*
CCc1n[nH]c(=S)n1N=C1CCC(C)CC1 (centres undefined) | i | -10% | i | 3.5µM*
C=CCN1C(=O)[C@@H](CC(=O)NCc2ccccc2)[C@]2(C(=O)OCC)CCCCC/C=C/12 | i | . | . | .
COc1ccccc1OCCNS(=O)(=O)c1ccc2oc3ccccc3c2c1 | i | ? | i | 16µM*
SMILES | FUS yeast rescue | aSyn yeast inh | Abeta rescue | TDP43 rescue
Cc1ccc(NC(=O)Cn2c(=O)n(Cc3ccccc3)c(=O)c3c(C)c(C(=O)N(C)C)sc32)c(C)c1 | i | . | i | 0%
CC1CCN(CCc2nc3cc(NC(=O)COc4ccc([N+](=O)[O-])cc4)ccc3n2C)CC1 | i | 3% | i | -8%
Cc1ccc(N(CC(=O)Nc2ccc(Br)c(C)c2)S(=O)(=O)c2c(C)[nH]c(=O)[nH]c2=O)cc1 | i | -6% | i | -2%
COc1cc(CN(C(=O)COc2ccc(C)c(C)c2)c2ccccn2)cc(OC)c1OC | i | . | i | 19%
Cc1ccc(OCC(=O)NNC(=O)CCc2ccccc2)c(Br)c1 | i | 1% | i | 0%
COc1ccc(NC(=O)c2cc(-c3cc(Cl)ccc3C)n[nH]2)cc1OC | i | 10% | i | 20µM*
CC(C)COc1ccc(N)cc1OCC(C)C | ? | -2% | i | 11µM*
Cc1ccc(S(=O)(=O)N2C[C@H]3[C@H]4C(=O)N(Cc5ccccc5)C(=O)[C@H]4CC(=O)[C@H]3[C@@H]2c2ccccc2Cl)cc1 | i | -1% | i | 25%
O=C(O/N=C(\c1ccccc1)c1ccccn1)c1ccc(Cl)c(Cl)c1 | i | -8% | ? | 30%
Cc1nc(C)c(-c2ccc(SCC(=O)Nc3ccccc3)nn2)s1 | i | 1% | i | 9%
O=C1CC(c2cccc(Cl)c2)c2cc3c(cc2N1)CCC3 (centres undefined) | i | 4µM* | i | -1%
COC(=O)c1ccc(CSc2nnc(Nc3ccc(OC)cc3)s2)o1 | i | 0% | i | 14%
CC1=NNC(=O)/C1=C\c1cn(-c2ccccc2)nc1-c1ccc(F)cc1 | ? | -70% | i | 11µM*
CC1(C)CCC(=NNC(N)=S)CC1 | . | 1% | i | -16%
COc1cc(C(Nc2ccc3c(c2)OCO3)C(=O)NC2CCCCC2)cc(OC)c1OC (centres undefined) | 18µM* | 0% | i | -3%
O=C(O)c1ccc(NCc2ccc(Br)cc2)cc1 | i | 3% | i | 3.5µM*
COc1ccc(CNC(=O)CCCN2C(=O)CSc3c2c(C)nn3-c2ccccc2)cc1 | i | . | i | 22µM*
O=C(NCCC1=CCCCC1)C1CCN(C(=O)N2CCOc3ccc(Cl)cc32)CC1 | i | . | ? | 28µM*
Nc1ccc2nc(-c3ccc(-c4nc5ccc(N)cc5[nH]4)cc3)[nH]c2c1 | i | 9% | ? | 14µM*
N#C/C(=C\c1ccc(-c2ccccc2C(=O)O)o1)c1nc2ccccc2[nH]1 | i | -5% | i | 22µM*!
CCOc1ccc(CNS(=O)(=O)c2cccs2)cc1OCC | i | 2% | i | 24%
Cc1ccc(C(=O)Nc2nc3c(s2)CCCC3)o1 | i | -27% | i | 14µM*
Cn1cc(C(CO)Cc2ccccc2)c2ccccc21 (centres undefined) | i | 18µM* | i | ?
COc1ccc(-c2nc(Cn3c(SCc4ccccc4F)nc4cccnc43)c(C)o2)cc1 | i | . | i | 32µM*
Cc1ccc2c(c1)N(CC(=O)c1cccc(Cl)c1)C(=O)C(C)O2 (centres undefined) | . | 10% | i | 25%
O=C(c1cc2ccccc2cc1O)N1CCN(c2cccc(Cl)c2)CC1 | i | 13% | ? | 11µM*
N/C(=N\OC(=O)c1ccc(Cl)c(Cl)c1)c1cccnc1 | i | 1% | i | 6.3µM*
Cc1cc(C)c(Cn2cnc(-c3ccc([N+](=O)[O-])cc3)c2)c(C)c1 | i | -4% | i | -11%
Cc1cc(NC(=O)/C=C\C(=O)O)c([N+](=O)[O-])cc1C | i | 3% | i | 22µM*
